ssDAF12 agonist = activates DAF-12 receptor from parasite S. stercoralis; AID 652126; HEK293 ssDAF-12/GRIP1 lit1-tk-luc reporter, luminescence; % of 3 µM dafachronic acid response; activation, % at 6.8 µM; 370,000 compounds, 1% hits;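 active means activation above the mean over all tested compounds plus 3 SD, cut at about 0.9% in these data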;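 further: 0% = DMSO-only wells and 100% = 3 µM delta7-dafachronic acid wells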
hgDAF-12 ag = hgDAF-12 agonism, primary luciferase screen. HEK293 GAL4-hgDAF12 UAS-luciferase reporter, agonist luminescence; normalized to butyrate control. activation, % at 6.8 µM. 370,000 compounds, 1.8% hits;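 active means activation above a cutoff set at the mean of all screened compounds plus 3 SD, cut at about 10% in these data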;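 further: 0% = DMSO wells and 100% = sodium butyrate wells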
DAX1 inh-1 = inhibitors of DAX1 repression of SF-1 activated StAR promoter | HEK293T StAR-luciferase reporter, SF-1/DAX-1 repression relief | inhibition, % at 6.8 µM | 370,000 compounds, 1.1% hits;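 active means inhibition above the mean over all tested compounds plus 3 SD, cut at about 3.6% in these data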;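 further: 0% = DAX-1 cells with DMSO and 100% = cells lacking DAX-1 with DMSO; higher inhibition means more luminescence from relief of DAX-1 repression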
DAX1 inh-2 = NR0B1 (DAX1) inhibition; P51843; HEK293 Gal4-DAX1 luciferase reporter, luminescence; inhibition, % at 6.75 µM; 340,000 compounds, 0.99% hits;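 active means inhibition above the mean over all tested compounds plus 3 SD, cut at about 4.2% in these data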;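 further: 0% = DAX1-transfected cells with DMSO and 100% = empty-vector control cells with DMSO; inhibition shows as a rise in luminescence from relieved DAX1 repression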
Target sequence (P51843 207-470 limits assumed): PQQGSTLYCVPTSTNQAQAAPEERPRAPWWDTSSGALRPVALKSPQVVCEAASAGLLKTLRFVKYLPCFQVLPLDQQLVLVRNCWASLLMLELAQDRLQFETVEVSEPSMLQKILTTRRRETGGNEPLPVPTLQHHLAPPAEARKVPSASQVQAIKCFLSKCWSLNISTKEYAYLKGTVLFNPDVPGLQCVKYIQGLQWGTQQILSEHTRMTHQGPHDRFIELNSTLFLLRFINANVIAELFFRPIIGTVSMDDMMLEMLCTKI
NR1D1 modulator = modulators of human Rev-erb alpha DNA binding; P20393; Rev-erbα–FITC-DNA binding, fluorescence polarization, 90 min; activity, % at 10 µM; 370,000 compounds, 0.79% hits; AID 1259318;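 active means activity above about 14%, limit read from the data; passing the limit was not always enough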;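 further: 0% = DMSO wells with 35 nM protein and 100% = DMSO wells with 750 nM protein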
hcDAF12 agonist = activators of H. contortus DAF-12 nuclear receptor; activation, % at 6.8 µM; 370,000 compounds, 1.4% hits; HEK293 hcDAF-12 lit1-tk-luc reporter, luminescence; 0% DMSO, 100% Δ7-dafachronic acid;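 active means activation above the mean of all tested compounds plus 3 SD, cut at about 5.5% in these data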;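 further: 100% = response to 3 µM Δ7-dafachronic acid high control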
LXRb hcDAF ctr = activates human LXR-beta, counter-screen for hcDAF-12 agonists | shares compounds with hcDAF12 agonist | HEK293 Gal4-LXR tk-luc reporter, luminescence, 24 h; normalized: DMSO 0%, positive control 100% | activation, % at 6.8 µM | 3,400 tested, under 10 active | AID 743027;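 active means mean percent activation of the reporter above a cutoff set as the average over tested compounds plus their standard deviation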
hcDAF12 ag = confirmation of H. contortus DAF-12 agonists; shares compounds with hcDAF12 agonist; HEK293 hcDAF-12 lit1-tk-luc reporter, luminescence; % of Δ7-dafachronic acid response; activation, % at 6.8 µM; 3,400 compounds, 61% hits;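 active means mean activation across triplicate tests above the threshold derived from the earlier primary screen, cut at about 5.5% in these data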;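 further: 0% = DMSO only wells and 100% = 3 µM Δ7-dafachronic acid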
* hit, by the source's call; / = not tested or not shown. Sampled rows, rich in hits. Any-hit rate of the full collection: about 4.8%.

SMILES	ssDAF12 agonist	hgDAF-12 ag	DAX1 inh-1	DAX1 inh-2	NR1D1 modulator	hcDAF12 agonist	LXRb hcDAF ctr	hcDAF12 ag
O=C(OC12CCCN(C1)/C(=C/c1ccc(Cl)cc1)C2)c1ccc(F)cc1 (stereo not given)	-1	-3	0	/	-1	3	/	/
C=CCN1[C@H](C#N)[C@@H](c2ccc(C#Cc3cccc(OC)c3)cc2)[C@H]1CO	-2	-6	-1	/	-2	-5	/	/
Cc1ccc(NC(=O)c2ccc(OC(=O)COc3cccc(Cl)c3)cc2)cc1	0	12*	3.9*	1	-2	7.6*	1	4
COc1ccc(C(=O)/C=C(\C)Nc2ccc3c(c2)OCO3)cc1	0	7	0	0	4	7.2*	1	5
O=C(Nc1ccc(N2C(=O)CC(c3ccccc3)C2=O)c(Cl)c1)c1ccccn1 (stereo not given)	-1	-1	/	/	6	0	/	/
O=C(Nc1nc(-c2ccc(Cl)cc2Cl)cs1)c1ccc(OCC2CCCO2)cc1 (stereo not given)	-1	-2	0	0	-1	-3	/	/
Cc1[nH]n(C(N)=S)c(=O)c1N=Nc1ccc(Br)cc1	0	5	1	2	6	7.3*	1	14*
CCCCCNC(=O)C(c1ccncc1)n1c(=O)c(-c2cc3ccccc3[nH]2)nc2ccccc21 (stereo not given)	0.9*	8	4.3*	/	-1	9.2*	0	9.9*
CCCCNc1c(-c2cccc(SC3CCCCC3)c2)nc2ccc(Cl)cn12	-1	1	0	0	2	1	/	/
Cc1[nH]n(-c2ccccc2)c(=O)c1N=Nc1ccc(Cl)cc1	0	2	0	0	-3	8.6*	0	5
O=C(CC1C(=O)NCCN1Cc1ccccc1)NCCCOc1cccnc1 (stereo not given)	-1	1	1	1	-5	14*	0	0
O[C@H](CNC[C@@H](O)[C@H]1CCc2cc(F)ccc2O1)[C@@H]1CCc2cc(F)ccc2O1	/	/	/	/	2	/	/	/
COc1ccc2nc(N3C(=O)CNC3=S)sc2c1	0	8	1	3	0	8.4*	1	5
O=C1c2cccc3cc([N+](=O)[O-])cc(c23)C(=O)N1CCN1CCCC1	7.1*	-1	-2	2	-34	44*	2	17*
Cc1ccc(O)c(-c2cc(-c3ccc(F)cc3)no2)c1	4.0*	20*	3	7.7*	6	19*	2	18*
COc1ccc(CNc2ncnc3cc(Cl)ccc23)cc1OC	-2	-5	-4	-3	-5	-2	/	/
CN1CCc2c(sc(/N=C/c3c[nH]c4ccccc34)c2C#N)C1	1	4	2	/	6	8.7*	1	9.0*
CCCCn1cnc2c(oc3nc4c(cc32)CCCC4)c1=O	0	11*	3	0	-6	8.3*	1	4
COC(=O)[C@]12C[C@H](CC(=O)NCC34CC5CC(CC(C5)C3)C4)C(=O)N(Cc3ccco3)C1=C[C@H](C1CCCC1)O[C@@H]2C	0	-3	-1	/	2	-3	/	/
C=CCCC[C@H]1OC(=O)[C@H](C)NC(=O)[C@H](C(C)C)NC(=O)[C@@H]2CCCN2C(=O)[C@H](Cc2ccccc2)OC(=O)[C@@H](C(C)C)N(C)C(=O)[C@H](C(C)C)NC(=O)C1(C)C	-1	-4	-2	/	-4	-2	/	/
C(=N\NC1=Nc2cccc3cccc1c23)/c1ccccn1	0	10	3	5.3*	3	8.6*	1	10*
Cc1cccc(N2C(=O)/C(=C\c3ccc(C(=O)O)cc3)c3ccccc3C2=O)c1	-1	0	0	0	3	-1	/	/

Compound activity as filed in PubChem.
